Compounds without any hit were thinned out: in the full panel of roughly 83,000, 20% have a hit.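 Single-concentration screen, 48 h exposure, 96-well plates. Endpoint: percent growth. Below 10 = active.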 Activity calls are given as the source filed them.
What was measured:
Experiment in all cases: NCI-60 one-dose screen, 48 h (100 = growth as untreated, 0 = no growth, -100 = all killed)
Details in all cases: 10 µM unless noted
[1] = test system: NCI-H226 lung
[2] = test system: NCI-H322M lung
[3] = test system: HOP-62 NSCLC
[4] = test system: NCI-H460 lung
[5] = test system: HOP-92 NSCLC
[6] = test system: NCI-H522 lung
[7] = test system: A549/ATCC NSCLC
[8] = test system: 786-0 renal
[9] = test system: COLO 205 colon
[10] = test system: DU-145 prostate
[11] = test system: K-562 leukemia
[12] = test system: MALME-3M melanoma
[13] = test system: MDA-MB-231 breast
[14] = test system: RXF 393 renal
[15] = test system: SF-268 CNS
[16] = test system: SF-295 CNS
[17] = test system: SF-539 CNS
[18] = test system: UACC-257 melanoma
[19] = test system: M14 melanoma

Measured: growth

COc1ccc(NC(=O)[C@@H](N)Cc2ccccc2)cc1C(=O)Nc1cccc(C2CC(=O)c3c(cc(OC)c(OC)c3OC)O2)c1 (stereo partly drawn)
inactive: [1] 69.8% | [2] 79.3% | [3] 86.8% | [4] 54.7% | [5] 44.4% | [6] 39.6% | [7] 68.9% | [8] 72.2% | [9] 78.4% | [10] 58.1% | [11] 17.5% | [12] 66% | [13] 63% | [14] 73.7% | [15] 60.5% | [16] 127% | [17] 82.4% | [18] 95.5% | [19] 65%

C#CCOc1cc(N(CC)CC)ccc1C(C(=O)NC(C)(C)C)N(C(=O)C1CCc2cc(F)ccc2O1)c1ccc(F)cc1 (stereo not drawn)
inactive: [1] 43.5% | [2] 70.6% | [3] 70.2% | [4] 36.7% | [5] 39.8% | [6] 43.1% | [7] 39.8% | [8] 52.8% | [9] 32.4% | [10] 65.3% | [11] 23.6% | [12] 65.6% | [13] 51% | [14] 57.3% | [15] 47.7% | [16] 41.5% | [17] 66.2% | [18] 40.3% | [19] 46.4%

CC1(C)CC[C@]2(C(=O)O)CC[C@]3(C)C(=CCC4[C@@]5(C)C[C@@H](O)[C@@H]6OC(c7ccccc7Br)OC[C@@]6(C)C5CC[C@]43C)C2C1 (stereo partly drawn)
active: [4] 4.53% | [5] -1.51% | [9] -36.9%
inactive: [1] 26.7% | [2] 21.2% | [3] 30.3% | [6] 12.1% | [7] 16.6% | [8] 24.9% | [10] 20% | [11] 11.6% | [12] 44% | [13] 32.4% | [14] 22.7% | [15] 24.2% | [16] 10.6% | [17] 26.8% | [18] 18.2% | [19] 31.8%

COc1ccc(C(=O)/C=C/c2ccc(OC)c(OCc3ccccc3)c2)cc1OC
inactive: [1] 13.9% | [2] 13.5% | [3] 38.2% | [5] 26.3% | [8] 24.5% | [9] 20.1% | [10] 15.4% | [11] 13.2% | [12] 74.1% | [13] 17.9% | [15] 21.1% | [16] 69% | [18] 42.7% | [19] 34.6%
active: [4] 4.04% | [6] -10.7% | [7] 8.7% | [14] -10.4% | [17] -27.2%

COc1cc(-c2cc(-c3cccc(OCC(=O)O)c3)[nH]c(=O)c2C#N)cc(OC)c1OC
inactive: [1] 98.2% | [2] 91% | [3] 99.1% | [4] 111% | [5] 85.4% | [6] 104% | [7] 100% | [8] 95.8% | [9] 119% | [10] 111% | [11] 89.8% | [12] 95.9% | [14] 100% | [15] 110% | [16] 97.6% | [17] 93% | [18] 105% | [19] 97.6%

CCCSc1nc(Nc2ccc(S(N)(=O)=O)cc2)c(C#N)c(-c2ccc(Cl)cc2)n1
inactive: [2] 21.9% | [4] 28.6% | [6] 16.6% | [7] 16.3% | [9] 46.8% | [10] 58.7% | [15] 66% | [18] 54.8% | [19] 18.8%
active: [1] -2.08% | [3] -2.6% | [8] -69.7% | [11] 7.3% | [12] -4.55% | [13] -55.6% | [14] -43.4% | [16] 1.43% | [17] -4.39%

C#CCOc1cc(N(CC)CC)ccc1C(C(=O)NC(C)(C)C)N(C(=O)C1CCc2cc(F)ccc2O1)c1ccc(Br)cc1 (stereo not drawn)
inactive: [1] 81.2% | [2] 82.5% | [3] 77.1% | [4] 60.3% | [5] 89.6% | [6] 67.7% | [7] 65.1% | [8] 81.7% | [9] 59.1% | [10] 97.1% | [11] 41.1% | [12] 92.6% | [13] 61.6% | [14] 103% | [15] 92.8% | [16] 96.4% | [17] 81.1% | [18] 87.8% | [19] 68.3%

O=C1CCCc2cc(OCC(=O)N3CCCCC3)ccc2N1
inactive: [1] 101% | [2] 116% | [3] 105% | [4] 115% | [6] 108% | [7] 113% | [8] 116% | [9] 117% | [10] 122% | [11] 106% | [12] 102% | [13] 105% | [14] 110% | [15] 108% | [16] 99% | [17] 101% | [18] 111% | [19] 116%

COc1ccc(C(=O)/C=C/c2cc3c(cc2Br)OCO3)cc1S(N)(=O)=O
active: [2] 6.66% | [3] -38.4% | [4] -0.316% | [6] -46.3% | [7] 0.453% | [8] -40.4% | [9] -69% | [10] -0.788% | [14] -58.2% | [16] -22.8% | [17] -89.2% | [19] -71.2%
inactive: [1] 13.5% | [5] 15.4% | [12] 23.8% | [13] 23.7% | [15] 18.1% | [18] 63.6%

CCOC(=O)/C=C/c1cccc2c1C(=O)NC(C)(c1cc3cc(Br)ccc3oc1=O)N2 (stereo not drawn)
inactive: [1] 43.3% | [2] 88% | [3] 65.6% | [4] 46.1% | [6] 29.1% | [7] 40.1% | [8] 59.4% | [9] 46.5% | [10] 49.6% | [11] 24.1% | [12] 71% | [13] 56% | [14] 35.6% | [15] 49.8% | [16] 36.7% | [17] 73.9% | [18] 64.6% | [19] 42.4%

CCN(CC)c1ccnc(CNCCSC(c2ccccc2)(c2ccccc2)c2ccc(C)cc2)c1
active: [1] -73.3% | [2] -10.4% | [3] -89.5% | [4] -79.6% | [5] -83.9% | [6] -80.3% | [7] -86.8% | [8] -93.1% | [9] -76.6% | [10] -59.7% | [11] -45.1% | [12] -93.1% | [13] -97.7% | [14] -87.5% | [15] -55.8% | [16] -97% | [17] -97.5% | [18] -90.1% | [19] -87.2%

Nc1nnc(-c2c[nH]c3ccc(Br)cc23)c(-c2c[nH]c3ncc(Br)cc23)n1
inactive: [1] 39.3% | [2] 53.5% | [3] 49.4% | [4] 27.7% | [5] 21.5% | [6] 30.9% | [7] 42.2% | [8] 34.7% | [9] 48.3% | [10] 55.7% | [11] 18.8% | [12] 39.2% | [13] 45.8% | [15] 47.7% | [16] 41.2% | [17] 41.5% | [18] 59.5% | [19] 38.6%
active: [14] 2.79%

— PubChem BioAssay (NCI)
